# This is part of a sample that, as a whole, favours compounds with a hit. Of some 79,000 tested, about 15% had one in any assay. Unmarked numbers belong to inactive results. The source made the active and inactive calls. Rule as the data show it: active = growth inhibition above about 70%; inactive = the rest.
# Legend:
# [1] = NCI Yeast Anticancer Drug Screen. Data for the rad52 strain (AID 147);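 also: 0% = growth of vehicle-treated control cultures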; settings: S. cerevisiae rad52 mutant growth inhibition, active compounds read high
# Method in brief: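 Inhibition of yeast growth, referenced to vehicle controls, was the measured output for a strain with defective DNA damage repair.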
# [2] = NCI Yeast Anticancer Drug Screen. Data for the rad50EPP+ strain (AID 151);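 also: 0% = growth of vehicle-treated control cultures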; settings: S. cerevisiae rad50 mutant strain, active compounds read high
# Method in brief: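 Genetically defined yeast (rad50EPP+, DNA damage repair alteration) is grown with compound, and inhibition of growth is expressed relative to vehicle-treated controls.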
# [3] = NCI Yeast Anticancer Drug Screen. Data for the rad50 strain (AID 155);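 also: 0% = growth of vehicle-only cultures of the same strain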; settings: S. cerevisiae rad50 strain growth inhibition, active compounds read high
# Method in brief: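 Genetically altered yeast (DNA repair pathway); compound treatment; growth inhibition vs vehicle ctrl.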
# [4] = NCI Yeast Anticancer Drug Screen. Data for the mec2-1 strain (AID 157); settings: S. cerevisiae mec2-1 strain, active compounds read high
# Method in brief: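 Each compound was tested on mec2-1 yeast, a strain altered in DNA damage repair or cell cycle control. Growth inhibition is reported relative to vehicle.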
# [5] = NCI Yeast Anticancer Drug Screen. Data for the rad14 strain (AID 159);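 also: 0% = growth of vehicle-treated control cultures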; settings: S. cerevisiae rad14 strain growth inhibition, active compounds read high
# Method in brief: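 Test compounds were applied to a repair-deficient yeast strain. Its growth was then compared with that of cultures given vehicle alone, and inhibition was expressed relative to those controls.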
# [6] = NCI Yeast Anticancer Drug Screen. Data for the sgs1 mgt1 strain (AID 161);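 also: 0% = growth of cultures given vehicle only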; settings: S. cerevisiae sgs1 mgt1 strain, active compounds read high
# Method in brief: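 Read-out: growth inhibition vs vehicle controls. Cells: mutant yeast strain deficient in DNA damage repair.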
# [7] = NCI Yeast Anticancer Drug Screen. Data for the CLN2oe strain (AID 163);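 also: 0% = growth of vehicle-only control cultures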; settings: S. cerevisiae CLN2oe strain, active compounds read high
# Method in brief: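 First, the altered yeast strain was treated with each compound; second, its growth was measured; finally, inhibition was derived by comparison with vehicle controls.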
# [8] = NCI Yeast Anticancer Drug Screen. Data for the cln2 rad14 strain (AID 165);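 also: 0% = growth equal to vehicle treated cultures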; settings: S. cerevisiae cln2 rad14 strain, active compounds read high
# Method in brief: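 Test compounds were added to cln2 rad14 yeast cultures; inhibition of growth was then determined by comparison with vehicle treatment.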
# [9] = NCI Yeast Anticancer Drug Screen. Data for the bub3 strain (AID 167); settings: S. cerevisiae bub3 mutant strain, active compounds read high
# Method in brief: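 Yeast carrying a defined mutation is treated with each compound, and growth is compared with that of vehicle-exposed cells to give inhibition.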
# [10] = NCI Yeast Anticancer Drug Screen. Data for the wt2 strain (AID 169);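 also: 0% = growth of vehicle-treated yeast cultures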; settings: S. cerevisiae wt2 strain growth inhibition, active compounds read high
# Method in brief: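 The panel's yeast strains carry defined changes in DNA repair or cell cycle genes. Each strain is grown with compound, and growth loss is scored relative to vehicle.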
# [11] = NCI Yeast Anticancer Drug Screen. Data for the mlh1 strain (AID 171);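 also: 0% = growth of vehicle-treated control cultures of the same strain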; settings: S. cerevisiae mlh1 strain growth inhibition, active compounds read high
# Method in brief: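 Inhibition values reflect reduced yeast growth in the presence of compound, referenced to vehicle controls, using a strain chosen for its alteration in DNA repair or cell cycle control.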
# [12] = NCI Yeast Anticancer Drug Screen. Data for the sgs1 strain (AID 173);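 also: 0% = growth of vehicle-only control cultures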; settings: S. cerevisiae sgs1 mutant, active compounds read high
# Method in brief: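 Vehicle-treated cultures served as reference for growth inhibition of a yeast strain altered in DNA damage repair or cell cycle control after compound exposure.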
# [13] = NCI Yeast Anticancer Drug Screen. Data for the mlh1 rad18 strain (AID 175); settings: S. cerevisiae mlh1 rad18 strain growth inhibition, active compounds read high
# Method in brief: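 Inhibition values reflect reduced growth of mutant yeast versus vehicle-treated controls following compound exposure; the mutations affect DNA damage repair.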
# [14] = NCI Yeast Anticancer Drug Screen. Data for the rad18 strain (AID 177); settings: S. cerevisiae rad18 mutant growth inhibition, active compounds read high
# Method in brief: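 Steps: expose repair-mutant yeast to compound; measure growth; express as inhibition relative to vehicle control.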
# [15] = at 5.0 µM (retest, dose inferred, filed as 0.5)
# [16] = at 50.0 µM (retest, dose inferred, filed as 5.0)
smiles,measurement,setting,value
CCOC(=O)C(NC(=O)c1ccccc1)(N1CCN(c2cc3c(cc2F)c(=O)c(C(=O)O)cn3C2CC2)CC1)C(F)(F)F (stereo unspecified),growth inhibition,[1]; at 1.2 µM,-1%
same,growth inhibition,[1]; at 3.7 µM,2%
same,growth inhibition,[1]; at 11.0 µM,11%
same,growth inhibition,[1]; at 33.0 µM,35%
same,growth inhibition,[1]; at 100.0 µM,75% (active)
same,growth inhibition,[2]; at 1.2 µM,-1%
same,growth inhibition,[2]; at 3.7 µM,0%
same,growth inhibition,[2]; at 11.0 µM,1%
same,growth inhibition,[2]; at 33.0 µM,2%
same,growth inhibition,[2]; at 100.0 µM,14%
same,growth inhibition,[3]; at 1.2 µM,0%
same,growth inhibition,[3]; at 3.7 µM,5%
same,growth inhibition,[3]; [15],-7%
same,growth inhibition,[3]; at 11.0 µM,14%
same,growth inhibition,[3]; at 33.0 µM,47%
same,growth inhibition,[3]; [16],76% (active)
same,growth inhibition,[3]; at 50.0 µM,74.6% (active)
same,growth inhibition,[3]; at 100.0 µM,79% (active)
same,growth inhibition,[4]; at 1.2 µM,-1%
same,growth inhibition,[4]; at 3.7 µM,-2%
same,growth inhibition,[4]; [15],-6%
same,growth inhibition,[4]; at 11.0 µM,0%
same,growth inhibition,[4]; at 33.0 µM,2%
same,growth inhibition,[4]; [16],-27%
same,growth inhibition,[4]; at 50.0 µM,3.05%
same,growth inhibition,[4]; at 100.0 µM,3%
same,growth inhibition,[5]; at 1.2 µM,0%
same,growth inhibition,[5]; at 3.7 µM,2%
same,growth inhibition,[5]; at 11.0 µM,4%
same,growth inhibition,[5]; at 33.0 µM,3%
same,growth inhibition,[5]; at 100.0 µM,2%
same,growth inhibition,[6]; [15],-6%
same,growth inhibition,[6]; [16],-15%
same,growth inhibition,[6]; at 50.0 µM,-4.1%
same,growth inhibition,[7]; at 1.2 µM,-1%
same,growth inhibition,[7]; at 3.7 µM,3%
same,growth inhibition,[7]; at 11.0 µM,2%
same,growth inhibition,[7]; at 33.0 µM,6%
same,growth inhibition,[7]; at 100.0 µM,9%
same,growth inhibition,[8]; [15],41%
same,growth inhibition,[8]; [16],-13%
same,growth inhibition,[8]; at 50.0 µM,18.5%
same,growth inhibition,[9]; at 1.2 µM,-1%
same,growth inhibition,[9]; at 3.7 µM,2%
same,growth inhibition,[9]; [15],-15%
same,growth inhibition,[9]; at 11.0 µM,3%
same,growth inhibition,[9]; at 33.0 µM,-39%
same,growth inhibition,[9]; [16],3%
same,growth inhibition,[9]; at 50.0 µM,-16.1%
same,growth inhibition,[9]; at 100.0 µM,3%
same,growth inhibition,[10]; at 1.2 µM,-1%
same,growth inhibition,[10]; at 3.7 µM,-2%
same,growth inhibition,[10]; at 11.0 µM,-2%
same,growth inhibition,[10]; at 33.0 µM,-2%
same,growth inhibition,[10]; at 100.0 µM,1%
same,growth inhibition,[11]; at 1.2 µM,-1%
same,growth inhibition,[11]; at 3.7 µM,-1%
same,growth inhibition,[11]; at 11.0 µM,0%
same,growth inhibition,[11]; at 33.0 µM,0%
same,growth inhibition,[11]; at 100.0 µM,1%
same,growth inhibition,[12]; at 1.2 µM,-1%
same,growth inhibition,[12]; at 3.7 µM,0%
same,growth inhibition,[12]; at 11.0 µM,3%
same,growth inhibition,[12]; at 33.0 µM,3%
same,growth inhibition,[12]; at 100.0 µM,2%
same,growth inhibition,[13]; [15],-21%
same,growth inhibition,[13]; [16],12%
same,growth inhibition,[13]; at 50.0 µM,-1.95%
same,growth inhibition,[14]; at 1.2 µM,-3%
same,growth inhibition,[14]; at 3.7 µM,-1%
same,growth inhibition,[14]; at 11.0 µM,0%
same,growth inhibition,[14]; at 33.0 µM,2%
same,growth inhibition,[14]; at 100.0 µM,6%
COc1cc(CC2CC(c3ccc4c(c3)OCO4)OC2=O)cc(OC)c1OC (stereo unspecified),growth inhibition,[1]; at 1.2 µM,-1%
same,growth inhibition,[1]; at 3.7 µM,-1%
same,growth inhibition,[1]; at 11.0 µM,1%
same,growth inhibition,[1]; at 33.0 µM,3%
same,growth inhibition,[1]; at 100.0 µM,7%
same,growth inhibition,[2]; at 1.2 µM,-2%
same,growth inhibition,[2]; at 3.7 µM,-1%
same,growth inhibition,[2]; at 11.0 µM,0%
same,growth inhibition,[2]; at 33.0 µM,3%
same,growth inhibition,[2]; at 100.0 µM,8%
same,growth inhibition,[3]; at 1.2 µM,0%
same,growth inhibition,[3]; at 3.7 µM,1%
same,growth inhibition,[3]; [15],-6%
same,growth inhibition,[3]; at 11.0 µM,3%
same,growth inhibition,[3]; at 33.0 µM,8%
same,growth inhibition,[3]; [16],12%
same,growth inhibition,[3]; at 50.0 µM,-10.2%
same,growth inhibition,[3]; at 100.0 µM,13%
same,growth inhibition,[4]; at 1.2 µM,0%
same,growth inhibition,[4]; at 3.7 µM,-2%
same,growth inhibition,[4]; [15],6%
same,growth inhibition,[4]; at 11.0 µM,2%
same,growth inhibition,[4]; at 33.0 µM,7%
same,growth inhibition,[4]; [16],11%
same,growth inhibition,[4]; at 50.0 µM,-13.4%
same,growth inhibition,[4]; at 100.0 µM,16%
same,growth inhibition,[5]; at 1.2 µM,-2%
same,growth inhibition,[5]; at 3.7 µM,-3%
same,growth inhibition,[5]; at 11.0 µM,-1%
same,growth inhibition,[5]; at 33.0 µM,4%
same,growth inhibition,[5]; at 100.0 µM,12%
same,growth inhibition,[6]; [15],2%
same,growth inhibition,[6]; [16],6%
same,growth inhibition,[6]; at 50.0 µM,-2.9%
same,growth inhibition,[8]; [15],-1%
same,growth inhibition,[8]; [16],7%
same,growth inhibition,[8]; at 50.0 µM,1.35%
same,growth inhibition,[9]; at 1.2 µM,15%
same,growth inhibition,[9]; at 3.7 µM,28%
same,growth inhibition,[9]; [15],24%
same,growth inhibition,[9]; at 11.0 µM,43%
same,growth inhibition,[9]; at 33.0 µM,58%
same,growth inhibition,[9]; [16],54%
same,growth inhibition,[9]; at 50.0 µM,38.5%
same,growth inhibition,[9]; at 100.0 µM,82% (active)
same,growth inhibition,[10]; at 1.2 µM,-2%
same,growth inhibition,[10]; at 3.7 µM,-4%
same,growth inhibition,[10]; at 11.0 µM,-3%
same,growth inhibition,[10]; at 33.0 µM,-5%
same,growth inhibition,[10]; at 100.0 µM,0%
same,growth inhibition,[11]; at 1.2 µM,-4%
same,growth inhibition,[11]; at 3.7 µM,-3%
same,growth inhibition,[11]; at 11.0 µM,-1%
same,growth inhibition,[11]; at 33.0 µM,3%
same,growth inhibition,[11]; at 100.0 µM,11%
same,growth inhibition,[12]; at 1.2 µM,-2%
same,growth inhibition,[12]; at 3.7 µM,-2%
same,growth inhibition,[12]; at 11.0 µM,-2%
same,growth inhibition,[12]; at 33.0 µM,0%
same,growth inhibition,[12]; at 100.0 µM,9%
same,growth inhibition,[13]; [15],-2%
same,growth inhibition,[13]; [16],8%
same,growth inhibition,[13]; at 50.0 µM,18.2%
same,growth inhibition,[14]; at 1.2 µM,-4%
same,growth inhibition,[14]; at 3.7 µM,-3%
same,growth inhibition,[14]; at 11.0 µM,-1%
same,growth inhibition,[14]; at 33.0 µM,0%
same,growth inhibition,[14]; at 100.0 µM,10%

# From PubChem BioAssay (NCI)
